PLCg1 inh – PLC-gamma1 enzyme inhibitors, primary screen, biochemical, fluorescence, purified enzyme | 370,000 tested, 0.84% active | AID 720700, 2013 | inhibition, % at 12.2 µM | fluorogenic substrate | 1-phosphatidylinositol 4,5-bisphosphate phosphodiesterase gamma-1 (Homo sapiens), P19174; in the data active = inhibition above about 9.5%
ADAM17 inh – ADAM17 inhibitors, primary screen, biochemical, QFRET; recombinant ADAM17, EDANS/DABCYL FRET peptide cleavage; inhibition, % at 6.95 µM; 370,000 tested, 0.83% active;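 active = inhibition above the mean of compounds lying between control limits plus 3 SD, set per campaign, cut at about 8.5% in these data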;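 note: 0% = DMSO-only wells as the low control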
ADAM10 inh – human ADAM10 inhibitors, primary screen, biochemical, QFRET, HTS. 370,000 tested, 0.62% active. recombinant ADAM10, EDANS/DABCYL FRET peptide cleavage, 3 h. inhibition, % at 7 µM. AID 720582, 2013. Disintegrin and metalloproteinase domain-containing protein 10 (Homo sapiens), O14672;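 active = inhibition above a per-campaign cutoff equal to the mean of compounds falling between control-based bounds plus 3 SD, cut at about 20% in these data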;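 note: 0% = DMSO wells while the 100% control is not disclosed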
proKLK7 act – proKLK7 zymogen activators, primary screen, biochemical, fluorescence intensity. Kallikrein-7 (Homo sapiens), P49862. purified proKLK7, EDANS-DABCYL substrate fluorescence; 100% is mature enzyme control, 0% vehicle. activation, % at 7 µM. 370,000 tested, 0.9% active. AID 652039, 2013;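 active = activation above the mean of all tested compounds plus 3 SD, computed per campaign excluding outliers beyond control limits, cut at about 13% in these data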
PLCb3 inh – human PLC-beta3 inhibitors, primary screen, biochemical, fluorescence. 1-phosphatidylinositol 4,5-bisphosphate phosphodiesterase beta-3 (Homo sapiens), Q01970. Purified PLC-beta3, fluorogenic substrate. inhibition, % at 12.2 µM. 370,000 tested, 0.18% active; in the data active = inhibition above about 11%;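 note: 0% = median of compound wells on plate and 100% = full blocker control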
ADAM10 counter – ADAM10 inhibitors, counter-screen for ADAM17 exosite inhibitor project, biochemical, FRET, human ADAM10; shares compounds with ADAM17 inh; inhibition, % at 6.95 µM; AID 743256, 2014; recombinant ADAM10, EDANS/DABCYL FRET peptide cleavage, 3 h; 2,900 tested, 47% active;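 active = mean inhibition over the triplicate runs exceeds the activity threshold set in the earlier primary screen, cut at about 20% in these data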;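 note: 0% = DMSO wells and 100% = marimastat wells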
ADAM17 confirm – ADAM17 inhibitors, hit retest, confirmation, biochemical, QFRET peptide cleavage; shares compounds with ADAM17 inh; recombinant ADAM17, EDANS/DABCYL QFRET peptide cleavage; inhibition, % at 6.95 µM; 2,900 tested, 65% active;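 active = mean inhibition across replicates above the hit cutoff set in the primary screen, cut at about 8.5% in these data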;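 note: 0% = DMSO wells and 100% = marimastat wells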
Starred values were filed as active, the others as inactive; nt = no result given. Rows were chosen to be rich in hits. Some 2.9% of all compounds tested hit in one or more screens of this group.

SMILES | PLCg1 inh | ADAM17 inh | ADAM10 inh | proKLK7 act | PLCb3 inh | ADAM10 counter | ADAM17 confirm
Cc1ccccc1-n1nc2c(c1NC(=O)c1ccc(S(=O)(=O)N(C)C)cc1)CSC2 | 8.3 | 13.3* | 17.5 | -0.7 | 1.7 | 18.0 | 9.4*
O=C(N/N=C/c1ccc(N2CCOCC2)c([N+](=O)[O-])c1)c1ccc(F)cc1 | 0.4 | -3.0 | -2.7 | 0.1 | 0.4 | nt | nt
CCOC(=O)N1CCC(N2Cc3cccc(C(=O)Nc4ccc(F)cc4)c3C2=O)CC1 | -2.2 | -4.4 | 0.6 | 0.0 | 3.4 | nt | nt
COc1cccc(C(=O)Nc2ccc(Cl)c(C(F)(F)F)c2)c1 | 5.2 | 10.7* | 18.1 | 0.4 | -4.4 | 8.0 | 3.9
COc1cccc(CNC(=O)C2CCCN(S(=O)(=O)c3c(C)noc3/C=C/N(C)C)C2)c1 (stereo unspecified) | -7.8 | 8.9* | 17.3 | -1.1 | -23.2 | 12.4 | 6.6
O=C1C2C3C=CC(C3)C2C(=O)N1c1ccc(-c2nc3ccccc3o2)cc1 (stereo unspecified) | 0.0 | -4.7 | 0.8 | -0.1 | 4.5 | nt | nt
CC(C)(C)NS(=O)(=O)c1ccc(CCC(=O)NCc2ccc3c(c2)OCO3)cc1 | 5.3 | 9.0* | 5.1 | -0.1 | 4.7 | 8.1 | 7.1
CC(C)C[C@H](CO)N(Cc1ccccc1)S(=O)(=O)N(Cc1ccccc1)[C@@H](CO)CC(C)C | 4.8 | 13.1* | -2.7 | 0.1 | 8.9 | 46.9* | 26.0*
Cc1ccccc1/C=N\NC(=O)c1ccc(Cn2cccn2)o1 | -2.3 | -4.5 | -3.3 | -0.3 | -3.5 | nt | nt
Cc1ccc(OC(=S)Nc2ccccc2)c(C)c1 | -3.6 | -0.5 | 6.5 | 0.3 | 2.5 | nt | nt
COc1cccc(C(=O)COc2ccc3ccc(=O)oc3c2)c1 | -12.8 | -14.5 | -42.0 | 0.5 | -10.2 | nt | nt
Clc1cccc(COn2c(-c3ccc(Cl)cc3Cl)nc3ncccc32)c1 | 1.9 | 11.2* | 3.7 | 0.7 | -7.3 | -13.4 | 3.9
C[C@H]1CCCCO[C@@H](CN(C)S(=O)(=O)c2ccc(F)cc2)[C@@H](C)CN([C@@H](C)CO)C(=O)c2cc(NC(=O)Nc3ccc4c(c3)OCO4)ccc2O1 | -0.2 | -1.2 | 4.2 | 0.6 | 1.6 | nt | nt
Cc1cccc(/C=N/n2c(-c3ccncc3)n[nH]c2=S)c1 | -0.1 | 11.1* | 9.5 | -0.2 | 7.8 | 12.0 | 3.8
COc1ccc(/C=C(\NC(=O)c2ccco2)C(=O)NC(Cc2ccccc2)C(=O)O)cc1 (stereo unspecified) | -0.4 | 2.6 | -0.6 | 0.3 | -3.2 | nt | nt
CCC(C)[C@H]1CNC(=S)N1CCc1cccc2ccccc12 (stereo partly specified) | 5.4 | 12.7* | 5.7 | 0.6 | 4.3 | 5.4 | 2.8
Cc1nc2ccccn2c1C(=O)N/N=C/c1ccc2c(c1)OCO2 | -3.2 | 3.8 | -7.4 | -0.6 | -0.4 | nt | nt
Nc1nc(CSC(=S)N2CCN(c3ccccc3)CC2)nc(Nc2ccccc2)n1 | -0.2 | 9.2* | 16.9 | 0.3 | -0.8 | 24.4* | 15.6*
COc1ccc(NC(=O)C2CCN(S(=O)(=O)c3c(C)noc3/C=C/N(C)C)CC2)cc1 | -8.7 | 10.1* | -1.8 | -1.7 | -25.1 | 16.3 | 11.4*
O=C(NC1CCCCC1)C(=S)N1CCCC1 | 1.8 | -5.8 | -8.7 | -0.7 | -6.9 | nt | nt
COc1ccc(S(=O)(=O)N2CCCCCC2)cc1C(=O)N(C)CC(=O)Nc1ccccc1Cl | -3.1 | 0.8 | 1.4 | 0.3 | -1.3 | nt | nt
COC(=O)CN1C(=O)C2(C(C#N)=C(N)Oc3c2c(C)nn3-c2ccccc2)c2ccccc21 (stereo unspecified) | 4.1 | 13.1* | 3.7 | -0.8 | 0.8 | -2.2 | 1.6
CCCCCC(=O)N1CC2(CC(c3cccc(NC(=O)CC(c4ccccc4)c4ccccc4)c3)=NO2)C[C@@H]1C(N)=O (stereo partly specified) | 1.9 | 9.6* | 15.3 | 0.9 | 1.5 | 29.0* | 17.6*
CCN1C(=O)N[C@@H](CCc2ccccc2)[C@@H](C(=O)OC)[C@H]1C | 4.0 | 9.8* | -1.0 | 0.7 | 7.3 | 6.5 | 7.2
CC(C)c1ccc(/C=N/n2c(-c3ccccc3)n[nH]c2=S)cc1 | 7.5 | 10.1* | 18.9 | -0.3 | -1.8 | 9.5 | 4.6
SMILES | PLCg1 inh | ADAM17 inh | ADAM10 inh | proKLK7 act | PLCb3 inh | ADAM10 counter | ADAM17 confirm
O=C(c1cc(COc2c(F)cccc2F)on1)N1CCC(c2ccccc2Cl)C1 (stereo unspecified) | 5.4 | 9.5* | 19.0 | -0.2 | -2.1 | 12.7 | 10.8*
CCC(=O)NCCNc1nc2cc(C)c(C)cc2cc1C#N | -25.2 | -39.8 | -144.8 | 3.3 | -27.1 | nt | nt
O=C(CSc1nc2ccccc2o1)NN=C/C=C/c1ccccc1 | -1.0 | 9.5* | 18.8 | 0.2 | -4.1 | 13.5 | 15.9*
CC(=O)c1cccc(NC(=S)NCc2ccccc2)c1 | -1.6 | -3.0 | -2.4 | 0.0 | -0.1 | nt | nt
S=c1[nH]nc(C2CCCCC2)n1/N=C/C=C/c1ccccc1 | 5.8 | 9.2* | 16.9 | 0.1 | 1.8 | 19.4 | 11.1*
O=C(COc1ccc(C(=O)c2ccc(F)cc2)cc1)NCc1ccc(F)cc1 | -0.7 | 1.7 | 7.5 | 0.3 | 1.0 | nt | nt
CCOC(=O)c1c(NC(=O)C2C3C=CC(CC3)C2C(=O)O)sc(C)c1C (stereo unspecified) | 6.8 | 9.1* | 1.9 | -0.1 | 4.5 | -11.7 | 0.3
CCCn1nc([N+](=O)[O-])c(C(C#N)c2nc3ccccc3s2)c(Cl)c1=O (stereo unspecified) | 3.0 | 8.6* | 19.7 | 0.1 | -1.9 | 23.5* | 17.5*
CCN(CC)C(=O)C1=C(C)N(CCCN2CCCC2=O)C(=O)C(CC(=O)NCc2ccco2)C1 (stereo unspecified) | 4.4 | -4.6 | -18.6 | -0.3 | -0.1 | nt | nt
COc1ccc(C)cc1NC(=O)CSc1nnc(CC(=O)Nc2ccccc2C)n1C | 5.6 | 8.7* | 7.1 | 0.2 | 2.3 | 3.1 | 0.0
Cc1cc(S(=O)(=O)N2CCCC2)ccc1OCC(=O)Nc1ccc(C(N)=O)cc1 | 1.1 | -1.1 | -1.5 | 0.8 | -1.2 | nt | nt

Screens (PubChem BioAssay)
